Laboratory results: PubChem BioAssay AID2536 (National Center for Advancing Translational Sciences (NCATS), 2010)
The source made the active and inactive calls. Calls follow the shape of the dose curve; as a rule, active = well fitted curve in the direction sought with a large enough effect; inactive = no such curve, though single readings can be large or run the other way.

target: Pyruvate kinase PKM (Homo sapiens) (UniProt P14618); experiment: Secondary Concentration-Response Assay for Activators of Human Muscle isoform 1 Pyruvate Kinase: for Probe SAR; conditions: purified hPK-M1, ATP production, Kinase-Glo luminescence
Text: NIH Chemical Genomics Center [NCGC]
Matthew G. Vander Heiden, M.D., Ph.D. [Harvard Medical School, 77 Avenue Louis Pasteur, Boston, MA 02115]
Human pyruvate kinase […] (hPK-M1) enzyme was supplied as a highly purified (>95% pure) preparation from Harvard Medical School and assayed for its ability to generate ATP from ADP using phosphoenolpyruvate (PEP) as a substrate. ATP generation was detected in a coupled reaction by luciferase-mediated luminescence, an ATP-dependent process. Pyruvate kinase substrates, PEP and ADP, were present in the assay at Km and approximately 10-fold below Km respectively. The enzyme was assayed at an intermediate level of activity to screen for both inhibitors and activators.
NCGC Assay Protocol Summary for M1-isoform:
Three uL of substrate mix (at r.t.) in assay buffer (50 mM Imidazole pH7.2, 50 mM KCl, 7 mM MgCl2, 0.01% Tween 20, 0.05% BSA) was dispensed into white solid bottom 1,536 well microtiter plates so that the final concentrations of substrates in the assay were 0.1 mM ADP and 0.5 mM PEP. 23 nL of compound were delivered by a pin tool and 1 uL of enzyme mix (final concentration of 1 nM) in assay buffer (4 degree Celsius) was added. Plates were incubated at room temperature for 1 hour. Two uL of detection mix (Kinase-Glo, Promega; at 4 degree Celsius protected from light) was added and luminescence read by a ViewLux (Perkin Elmer) at 1 second exposure/plate. Data were normalized to the uninhibited (row 31). Additionally, a no enzyme and 5-fold enzyme control was dispensed in row 32, split equally between the two conditions.

Pyruvate kinase PKM (Homo sapiens), sequence (P14618 whole entry, looked up, canonical isoform): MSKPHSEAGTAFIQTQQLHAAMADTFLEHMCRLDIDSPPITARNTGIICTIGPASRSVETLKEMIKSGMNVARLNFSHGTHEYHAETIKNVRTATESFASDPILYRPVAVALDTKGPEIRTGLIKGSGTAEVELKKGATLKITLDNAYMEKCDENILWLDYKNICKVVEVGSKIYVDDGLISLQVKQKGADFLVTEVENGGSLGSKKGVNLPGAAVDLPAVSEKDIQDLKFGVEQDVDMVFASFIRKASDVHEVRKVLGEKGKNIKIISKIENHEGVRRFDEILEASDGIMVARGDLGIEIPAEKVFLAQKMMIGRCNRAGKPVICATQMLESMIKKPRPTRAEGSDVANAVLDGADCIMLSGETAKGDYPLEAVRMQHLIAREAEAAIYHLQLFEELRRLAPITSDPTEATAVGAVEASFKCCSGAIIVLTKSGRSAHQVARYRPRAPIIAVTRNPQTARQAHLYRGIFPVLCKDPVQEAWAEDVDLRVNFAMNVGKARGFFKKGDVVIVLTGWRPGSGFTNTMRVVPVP

Max response, inactive:
Cc1ccc(NS(=O)(=O)c2ccc3c(c2)CCC(=O)N3)cc1Cl 8.72%, O=C1CCc2cc([S+](=O)([O-])NC3CCOCC3)ccc2N1 -5.17%, Cc1ccc(NS(=O)(=O)c2cc3c(cc2N2CCC2)NC(=O)CC3)cc1C -7.63%, Cn1c2cc(S(C)=O)sc2c2cnn(Cc3cccc(N)c3)c(=O)c21 (stereo not given) 2.91%, Cc1ccc(N(C)S(=O)(=O)c2ccc3c(c2)CCC(=O)N3)cc1C 0.78%, O=C1CCc2cc([S+](=O)([O-])Nc3ccc(N[S+](=O)([O-])c4ccc5c(c4)CCC(=O)N5)cc3)ccc2N1 -0.299%, CNc1cc2c(cc1S(=O)(=O)Nc1ccc(C)c(C)c1)CCC(=O)N2 -0.656%, Cc1ccc(NS(=O)(=O)c2ccc3c(c2)C(Cl)(Cl)C(=O)N3)cc1C 0.115%, Cc1c(Cl)cccc1NS(=O)(=O)c1cc2c(cc1Cl)CCC(=O)N2 0.521%, O=C1CCc2cc(S(=O)(=O)Nc3cccc(Br)c3)ccc2N1 -2.97%
